PubChem BioAssay AID449762 (Southern Research Specialized Biocontainment Screening …, 2010)
The campaign covered roughly 330,000 compounds. About 1,900 (0.58%) were called active. Roughly 4% stayed inconclusive and do not appear here. These entries were drawn from the full list. Potency and affinity values are given separately. Unmarked numbers belong to inactive results. Cut-off read from the data, not from the text of the source: inconclusive = inhibition above about 70% without an active follow-up result; inactive = below that.

experiment: M. tuberculosis growth inhibition, HTS (AID 449762);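 note: bacterial growth assessed after seven days of incubation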; settings: M. tuberculosis H37Rv growth inhibition, 7H9 media; at 25 µM; active compounds read high

Structure (SMILES) | inhibition [%]
COc1ccc(CC(=O)Nc2ccccc2N2CCCC2)cc1 | 0.8
Cc1ccc(C2CC(=O)C=C(O)C2)cc1 (configuration not stated) | 9.89
COc1ccc(CNC(=O)NCCc2c[nH]c3ccccc23)cc1 | 9.15
CSc1ccccc1NC(=O)COc1nsnc1N1CCOCC1 | 2.19
Cc1cccc(NC(=O)CSc2nc(N)c(NC(=O)c3ccccc3F)c(=O)[nH]2)c1 | -17.1
COC(=O)c1ccc2[nH]c(C(C)(C)O)c(C)c2c1 | -3.19
COc1ccc(C2=NN3C(C2)c2ccccc2OC3c2cccs2)cc1 (configuration not stated) | -3.24
c1ccc(C2Oc3ccccc3C3CC(c4cccs4)=NN32)cc1 (configuration not stated) | -7.12
COC(=O)COc1cc(=O)oc2ccc(NS(=O)(=O)c3ccccc3)cc12 | 11.6
Cn1cc(C(=O)c2cccc(Cl)c2Cl)cc1C#N | -7.62
Cc1ccc([N+](=O)[O-])cc1N(CC(=O)NC1CCCC1)S(C)(=O)=O | -1.93
COc1ccc(C)cc1NS(=O)(=O)c1ccc(NC(=O)CN(c2cc([N+](=O)[O-])ccc2C)S(C)(=O)=O)cc1 | 0.68
CCN1CCN(C(c2cc(OC)c(OC)c(OC)c2)c2nnnn2C(C)C)CC1 (configuration not stated) | -6.3
CCN1C(=NCCc2cccnc2)N[C@@H](c2ccccc2)[C@H](C(=O)OC)[C@H]1C | -0.82
CCN1C(=NCCc2ccc([N+](=O)[O-])cc2)N[C@@H](c2ccccc2)[C@H](C(=O)OC)[C@H]1C | -8.81
COc1ccc(Nc2oc(-c3ccccc3)nc2C#N)cc1 | -0.48
FC(F)(F)c1ccc(-n2cnc3ccccc32)nc1 | -0.78
COC(=O)c1ccc(N2CCN(c3ccccc3)CC2)nc1 | -3.88
Cc1c(Nc2nc(-c3ccccc3)cs2)c(=O)n(-c2ccccc2)n1C | 0.86

Structure (SMILES) | inhibition [%]
CCOC(=O)c1c(NC(=O)c2cc3n(n2)C(C(F)(F)F)CC(c2ccccc2)N3)sc(C)c1C (configuration not stated) | -4.24
O=C(C(c1ccccc1)c1ccccc1)N1CCN(CCN2C(=O)c3cccc4cccc(c34)C2=O)CC1 | -9.17
CC(C)(C)C(=O)N1CCN(CCN2C(=O)c3cccc4cccc(c34)C2=O)CC1 | -4.28
O=C(OCC#CCSc1nnc(-c2cccc3ccccc23)o1)c1ccc2ccccc2c1 | 8.92
O=C(OCC#CCSc1nnc(-c2cccc3ccccc23)o1)c1cc2ccccc2o1 | 36.1
CN1CCN(S(=O)(=O)c2ccc(SCCOc3ccccc3)nc2)CC1 | -0.98
CN1CCN(S(=O)(=O)c2ccc(SCCOc3ccc(Cl)cc3)nc2)CC1 | -1.28
Cc1c(S(=O)(=O)N2CCCCC2)c(=O)n(C)c(=O)n1C | -9.81
CN1C(=O)N(C)C2(c3ccccc3)N(C(C)(C)C)C(=O)NC12c1ccccc1 (configuration not stated) | -0.92
Cc1ccc2cc(C)c(N3CCN(c4ccc(F)cc4)CC3)nc2c1 | 0.67
Cc1ccc2cc(C)c(N3CCC(C)CC3)nc2c1 | -2.14
CN(Cc1ccc(Cl)s1)C(=O)CNC(=O)CNC(=O)c1ccc(Cl)cc1Cl | 0.015
CN(Cc1ccc(Cl)s1)C(=O)CSc1nnc(C2CC2)n1C1CC1 | 2.1
O=C(COc1ccc(Cl)cc1Cl)Nc1ccc(-c2ccc(N3CCOCC3)nn2)cc1 | 27.4
Cc1ccc2c(c1)C1C[N+](C)(CC(=O)Nc3ccccc3Cl)CCC1N2C(=O)c1ccccc1Cl (configuration not stated) | 21.9
Cc1ccc2c(c1)C1C[N+](C)(CC(=O)c3ccccc3)CCC1N2C(=O)c1ccccc1Cl (configuration not stated) | -0.23
CC(C)[C@H](NC(=O)c1ccccc1F)C(=O)Nc1nc2c(s1)CCCC2 | -0.81
COc1cccc(-c2nc(CS(=O)(=O)CC(=O)Nc3ccccc3Br)c(C)o2)c1 | -5.15
Cc1cc(N2CCCCC2)n2ncc(-c3ccc(Cl)cc3)c2n1 | 94.8

Structure (SMILES) | inhibition [%]
Cc1cc(C)n2cc(-c3ccc(Cl)cc3)c(C(=O)O)c2n1 | 5.32
Cc1nn(C)c(C)c1C1C(C#N)=C(N)Oc2n[nH]c(C)c21 (configuration not stated) | 4.26
CC(C)c1ccc(CNc2c([N+](=O)[O-])c(=O)oc3ccccc23)cc1 | 4.35
Cc1cccc(NN=C2c3ccccc3-c3ccccc32)c1 | 3.47
O=C(O)c1cc(NN=C2c3ccccc3-c3ccccc32)ccc1Cl | 14
COc1ccc(-n2c(COc3ccc4c(c3)OCO4)nnc2SCC(=O)O)cc1 | 14.8
Cc1cc2occ(CC(=O)NC3(C)CCS(=O)(=O)C3)c2cc1C (configuration not stated) | -9.66
CCOc1ccc(CNc2ccc3c(c2)ncn3C(C)(C)C)cc1 | -2.96
CN(C)c1ccc(CNc2ccc3c(c2)ncn3C(C)(C)C)cc1 | 8.27
CC(C)(C)n1nnnc1C(c1cccc(C(F)(F)F)c1)N1CCC(O)CC1 (configuration not stated) | 2.3
Cc1ccc(-c2noc(C3CCCN(C(=O)c4ccccc4)C3)n2)o1 (configuration not stated) | 2.39
Cc1ccc(-c2noc(C3CCCN(C(=O)c4ccc(Cl)cc4)C3)n2)o1 (configuration not stated) | 0.38
COc1cccc(C(=O)NNC2=C(C(=O)C(F)(F)F)CCC2)c1 | 0.71
O=C(Nc1cccc(S(=O)(=O)NC2=NCCCCC2)c1)c1cc(-c2ccccc2)nc2ccccc12 | 4.99
CCn1c(SCC(=O)N2CCCCC2C)nnc1-c1ccco1 (configuration not stated) | -6.38
Cc1cccc2cc(/C=N/NC(=O)[C@H]3C[C@@H]3c3ccccc3)c(Cl)nc12 | 1.65
O=C(N/N=C/c1cc2ccccc2nc1Cl)[C@H]1C[C@@H]1c1ccccc1 | 22.8
N#Cc1ccc(OCC(=O)Nc2cccc(S(=O)(=O)NC3=NCCCCC3)c2)cc1 | -7.44
Oc1ccc(Nc2nc(-c3ccccc3)nc3ccccc23)cc1 | 10.3
